From PubChem BioAssay (NCI)
This is part of a sample that, as a whole, favours compounds with a hit. Of some 83,000 tested, about 20% had one in any assay.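 Activity criterion: percent growth below 10, measured after cells in 96-well plates were exposed to a single compound concentration for 48 hours.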 Values without a mark were called inactive. Calls of active or inactive are those of the source.

Assays:
Assay in all cases: NCI-60 one-dose screen, 48 h (100 = growth as untreated, 0 = no growth, -100 = all killed)
Details in all cases: 10 µM unless noted
T-47D breast = test system: T-47D breast
BT-549 breast = test system: BT-549 breast
SW-620 colon = test system: SW-620 colon
MCF7 breast = test system: MCF7 breast
HCT-116 colon = test system: HCT-116 colon
HCC-2998 colon = test system: HCC-2998 colon
KM12 colon = test system: KM12 colon
MDA-MB-435 melanoma = test system: MDA-MB-435 melanoma

Row | Compound | growth (T-47D breast) | growth (BT-549 breast) | growth (SW-620 colon) | growth (MCF7 breast) | growth (HCT-116 colon) | growth (HCC-2998 colon) | growth (KM12 colon) | growth (MDA-MB-435 melanoma)
1 | CCOP(=O)(NC(c1ccccc1)c1ccccc1)OCC | 90.4% | 105% | 103% | 92.7% | 93.8% | 110% | 114% | –
2 | Cc1cccc(-[n+]2noc(N)n2)c1 | 59% | – | 86.3% | 76% | 82.2% | 79% | 70.2% | 83.7%
3 | O=C(CC(CC(=O)c1ccccc1)c1ccccn1)c1ccccc1 | 97.2% | 101% | 101% | 107% | 94% | 97% | 102% | –
4 | CC(=O)[C@@]1(O)CC[C@H]2[C@@H]3CC[C@@H]4CC(=O)CC[C@]4(C)[C@H]3[C@@H](O)C[C@@]21C | 88.2% | 102% | 100% | 93.6% | 107% | 98.4% | 101% | –
5 | Oc1ccc(CCC2CCNc3ccccc32)cc1 (centres undefined) | 63.9% | 47.2% | 97.2% | 98.6% | 89.3% | 102% | 88.4% | –
6 | S=C(Sc1ccc(Cl)cc1)Sc1ccc(Cl)cc1 | -1.08% (active) | – | -68% (active) | 24% | -68.4% (active) | 24.1% | 41% | 19.6%
7 | O=C(O)CSCC(=O)Nc1cc(C(F)(F)F)ccc1Cl | 102% | 114% | 125% | 102% | 107% | 118% | 105% | –
8 | CC(C)N(C(=O)c1ccccc1)C(C)C | 99.5% | 106% | 104% | 97.8% | 104% | 98.3% | 111% | –
9 | CCOC(=O)N[C@H]1CCc2cc(OC)c(OC)c(OC)c2-c2ccc(SC)c(=O)cc21 | 47.7% | – | 17.4% | 13.5% | 2.61% (active) | 12.2% | 2.56% (active) | -17.1% (active)
10 | Clc1ncnc2nc[nH]c12 | 90.7% | 101% | 103% | 94.9% | 102% | 89.6% | 105% | –
11 | O=C(O)Cc1ccccn1 | 110% | – | 105% | 100% | 104% | 111% | 104% | 104%
12 | CC1CCC(C)(C)c2ccccc21 (centres undefined) | 91.1% | 105% | 115% | 91.4% | 95.9% | 96.9% | 106% | –
13 | CC(C)N1CC(=O)N2CSCC2C1=O (centres undefined) | 108% | – | 102% | 98.7% | 112% | 102% | 98% | 105%
14 | CCNC(=O)Oc1ccc[nH]c1=O | 86.1% | – | 105% | 91.5% | 108% | 106% | 104% | 103%
15 | Cc1nc(O)cc(=O)[nH]1 | 113% | – | 109% | 101% | 113% | 110% | 110% | 126%
16 | CN=S(=O)(OCCCCCOS(=O)(=NC)c1ccc(C)cc1)c1ccc(C)cc1 (centres undefined) | 88.5% | – | 84.9% | 87.6% | 75.2% | 91.5% | 98.2% | 91.9%
17 | C#CCSc1nnnn1-c1ccccc1 | 39.6% | – | 53.2% | 69.3% | 71.6% | 104% | 77.6% | 85.3%
18 | CS(=O)(=O)c1ccc(/C=C\C(=O)O)cc1 | 103% | – | 81.5% | 95.8% | 93.7% | 110% | 94% | 101%
19 | O=C1Nc2ccccc2/C1=C\c1ccccc1O | 71.9% | – | 95.8% | 65.5% | 86.3% | 94.5% | 82.3% | 82.4%

Row | Compound | growth (T-47D breast) | growth (BT-549 breast) | growth (SW-620 colon) | growth (MCF7 breast) | growth (HCT-116 colon) | growth (HCC-2998 colon) | growth (KM12 colon) | growth (MDA-MB-435 melanoma)
20 | S=c1nc2[nH]c3ccccc3c2n[nH]1 | 88.2% | – | 95% | 92.2% | 96.4% | 102% | 130% | 107%
21 | COc1ccc(Br)c2c1C(=O)CC2 | 133% | – | 123% | 107% | 108% | 113% | 117% | 116%
22 | O=C1CSc2ccccc2N1 | 107% | – | 99.2% | 98.5% | 111% | 99.6% | 109% | 108%
23 | CC(CCC#N)(CCC#N)C(=O)c1ccccc1 | 93.8% | – | 103% | 95.9% | 112% | 101% | 108% | 107%
24 | C=CC(=O)OC1CCC(C(C)(C)CC)CC1 (centres undefined) | 112% | – | 107% | 96% | 104% | 110% | 106% | 103%
25 | CC(=O)c1ccc(C)cc1 | 120% | – | 106% | 100% | 105% | 105% | 106% | 112%
26 | Cc1ccc(S(=O)(=O)CCCl)cc1 | 106% | – | 110% | 100% | 118% | 104% | 111% | 117%
27 | O=[n+]1ccn([O-])c2ccccc21 | 92.4% | – | 93.9% | 95.8% | 95.7% | 108% | 99% | 101%
28 | CSc1cnc2ccccc2n1 | 81% | – | 93.9% | 98.9% | 99.2% | 98.5% | 101% | 103%
29 | CC1CC2C3CCC4=CC(=O)CCC4(C)C3CCC2(C)C1(O)C(=O)CO (centres undefined) | 103% | – | 113% | 99.8% | 109% | 104% | 119% | 115%
30 | CCOc1ccc2c(c1)c(C)cc(C)[n+]2CC | 69.5% | – | 84% | 72.3% | 54.5% | 82.9% | 17.6% | 73.9%
31 | N#C/C(=C\c1ccc2c(c1)OCO2)c1ccccc1 | 61.4% | – | 41.4% | 53% | 53.3% | 76.4% | 42.8% | -1.53% (active)
32 | O=C1NC(=O)C(c2ccccc2)O1 (centres undefined) | 83.8% | – | 111% | 105% | 98.1% | 105% | 112% | 104%
33 | CC1(c2ccccc2)CO1 (centres undefined) | 109% | – | 108% | 103% | 101% | 111% | 108% | 113%
34 | c1ccc2[nH]c(Cc3nc4ccccc4[nH]3)nc2c1 | 89.3% | – | 105% | 84.9% | 89.8% | 108% | 97.6% | 101%
35 | Cc1ccc2nc(-c3ccc(N=Cc4ccccc4O)cc3)sc2c1 | 69% | – | 97.8% | 77.1% | 79.2% | -12.3% (active) | 99.2% | 105%
36 | NC(=S)N/N=C/c1ccc(Cl)cc1 | 86.8% | – | 113% | 93.4% | 100% | 96.2% | 113% | 110%
37 | Cc1cc(C(=O)c2ccccc2)cc(C)c1O | 95.6% | – | 97.4% | 93.8% | 84.5% | 102% | 99.6% | 101%
